Only some compounds are listed: those with a hit (about 1.4% of all), similar ones and a draw of the others.
ARNT TACC3 PPI: disruptors of human ARNT/TACC3 interaction; 390,000 tested, 0.66% active; inhibition, % at 9.99 µM; AID 623870; AlphaScreen His-ARNT PAS-B/GST-TACC3 binding, luminescence; TACC3 fragment carries E629A point mutation;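 active = mean inhibition of replicates at least 50% and at least half of replicates each reaching 50%; inconclusive = half or more replicates reach 50% but mean below 50%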
Statin myotox sup: protects C2C12 myotubes from simvastatin toxicity; ATP luminescence, 48 h; scaled: DMSO 0, geranylgeraniol control 100; rescue of ATP level, % at 7.49 µM; 330,000 tested, 0.78% active;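 active = mean ATP rescue above about 67%, or every replicate alone reaching that limit, limit read from the data, passing the limit was not always enough; inconclusive = no clear call, values can overlap the other calls; inactive = mean under the limit and some replicate under it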;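 also: myotubes were challenged with 10 µM simvastatin during compound exposure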
PglD inh: blocks C. jejuni PglD acetyltransferase activity; 360,000 tested, 0.098% active; purified PglD enzyme, DTNB colorimetric CoA detection; inhibition, % at 12.5 µM; in the data active = inhibition above about 16%, passing the limit was not always enough; inconclusive = no clear call, values can overlap the other calls
F508del corr: correctors of CFTR F508del function in bronchial epithelial cells; CFBE cells, YFP halide quenching; stimulated with forskolin plus potentiator P3; % fluorescence drop versus neutral controls; 350,000 tested, 0.36% active; activity (quench increase), % at 7.58 µM; AID 720511;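 active = mean added fluorescence quench of at least 8% versus neutral control, with both replicates also reaching 8%; inconclusive = only one of the mean or replicate conditions met; inactive = mean below 8% and not both replicates reaching 8%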;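 also: cells transiently co-express mutant CFTR-F508del with the halide-sensitive YFP; corrector assay measuring rescue of mutant channel to the surface after 24 h compound exposure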
Of the large screens only hits and unclear results are named; the others gave an inactive call; ! = repeats disagree.

Nc1nc(-c2ccccc2)cn1N	ARNT TACC3 PPI 48 (no result: F508del corr)
Cc1cc(C)n2c(SCc3ccc(Br)cc3)nnc2n1	none (no result: ARNT TACC3 PPI, Statin myotox sup, F508del corr)
CCOC(=O)c1sc2nc(SCC(=O)NCc3ccco3)n(Cc3ccccc3)c(=O)c2c1C	none (no result: Statin myotox sup, PglD inh, F508del corr)
Cc1ccc(S(=O)(=O)N(C)c2ccc(C(=O)O)cc2)cc1	Statin myotox sup 125 (no result: ARNT TACC3 PPI, F508del corr)
Cc1cccc(NC(=O)c2ccc(OC3CSC3)cc2)c1	Statin myotox sup 105.2 (no result: F508del corr)
CN(C)S(=O)(=O)c1ccc2c(c1)C(=O)c1cc(S(=O)(=O)N(C)C)ccc1CC2	none
CC=Cc1ccc2n(c1=O)C[C@H]1N[C@@H]2[C@@H](C(=O)NCCc2ccccc2)[C@@H]1CO (mixture of isomers)	none (no result: F508del corr)
C=CCOc1cccc(C2C(C(=O)c3ccc(C)o3)=C(O)C(=O)N2Cc2ccncc2)c1 (configuration not stated)	Statin myotox sup 110.2 (no result: F508del corr)
Cc1ccc(S(=O)(=O)Nc2ccc3c(c2)CC(=O)N([C@H](C)CO)C[C@H](C)[C@@H](CN(C)S(C)(=O)=O)O3)cc1	none
C[C@H](CO)N1C[C@H](C)[C@H](CN(C)S(=O)(=O)c2cccs2)Oc2c(NC(=O)c3nc4ccccc4s3)cccc2C1=O	none (no result: Statin myotox sup)
C[C@H]1CN([C@@H](C)CO)C(=O)Cc2cc(NC(=O)Nc3ccc(F)cc3)ccc2O[C@H]1CN(C)C(=O)Nc1ccc(F)cc1	none
O=C(NCc1cccnc1)C1CC(=O)N(CCc2ccccc2)C1 (configuration not stated)	Statin myotox sup 132.7
COc1nc(-c2ccccc2)cc(-c2ccc3c(c2)OCO3)c1C#N	F508del corr 17.3 (no result: Statin myotox sup, PglD inh)
Oc1cc(NCCc2cccnc2)cc2cccnc12	ARNT TACC3 PPI 73
O=C(C[C@@H]1CC[C@@H]2[C@H](COC[C@@H](O)CN2C(=O)Cc2ccccc2)O1)NC1CCC1	none
COc1ccc(S(=O)(=O)Nc2ccc3c(c2)CC(=O)N([C@@H](C)CO)C[C@@H](C)[C@H](CN(C)Cc2ccc(Oc4ccccc4)cc2)O3)cc1	Statin myotox sup 97
CN(C(=O)c1ccc(NC(=O)Cc2ccc(NC(=O)C3CCN(C(=O)CCc4ccccc4)CC3)cc2)cc1)C1CC1	Statin myotox sup 160
Cc1ccc(-c2csc3ncn(CC#N)c(=O)c23)cc1	none (no result: F508del corr)
COc1ccc(CC(=O)Nc2cc(C)on2)cc1	Statin myotox sup 136.9 (no result: F508del corr)
COCC(=O)Nc1ccc2c(c1)C(=O)N(C)C[C@@H](OC)[C@@H](C)CN(Cc1cc(F)ccc1F)[C@H](C)CO2	none
O=S(=O)(O)c1cccc2c(N=Nc3ccc(O)c4ncccc34)cccc12	ARNT TACC3 PPI 73 (no result: F508del corr)
CC(=O)N(/N=C1\Sc2ccccc2C1=O)c1ccccc1C	ARNT TACC3 PPI 59 (no result: F508del corr)
COc1ccc(C2=NOC(C(=O)NO)C2)cc1OC1CCCC1 (configuration not stated)	none (no result: Statin myotox sup)
COc1cc2c(N3CCOCC3)cc(O)c(CC(=O)Nc3ccccc3)c2cc1OC	Statin myotox sup 114.7 (no result: F508del corr)
Oc1[nH]c2ccccc2c1C=NCC1CCCO1 (configuration not stated)	Statin myotox sup 121.3 (no result: F508del corr)
COC(=O)c1c(-c2ccc(C)cc2)csc1NC(=O)c1c(-c2ccccc2)noc1C	F508del corr 8.5 (no result: ARNT TACC3 PPI, Statin myotox sup, PglD inh)
COc1cc(NCc2ccccc2)c2ncn(C(C)C)c2c1	none
O=C(OCC(=O)N1CCOCC1)c1cc2ccccc2oc1=O	none
Cc1cc(=O)oc2c1c(C)nn2-c1nn[nH]n1	ARNT TACC3 PPI 64 (no result: Statin myotox sup, F508del corr)
CCCN1[C@@H]2c3ccc(C4=CCCC4)c(=O)n3C[C@@H]2[C@@H](CO)[C@@H]1C(=O)NCC	none
C=CCCCCCCCCc1nc(SCC(=O)O)n[nH]1	none
Cc1cccc(N2CCN(Cc3cn(C)nc3-c3ccccc3F)CC2)n1	F508del corr 9.1 (no result: Statin myotox sup, PglD inh)
OC[C@H]1Nc2ccc(C#Cc3ccc(F)cc3)cc2[C@H]2[C@@H]1CCN2Cc1nccs1	none
COc1cccc(CN2CCNC(=O)C2CC(=O)NCCN2CCCCC2=O)c1 (configuration not stated)	Statin myotox sup 86
COc1ccc(Nc2nc(-c3sc(C)nc3C)cs2)c(OC)c1	F508del corr 16
C[C@H]1CCCCO[C@@H](CN(C)C(=O)C2CCCCC2)[C@@H](C)CN([C@@H](C)CO)C(=O)c2cc(NC(=O)Nc3ccc(C(F)(F)F)cc3)ccc2O1	F508del corr 10 (no result: Statin myotox sup)
Nc1nc(N)nc(-c2ccccn2)n1	ARNT TACC3 PPI 64 (no result: F508del corr)
C[C@H](CO)N1C[C@H](C)[C@@H](CN(C)Cc2ccc(C(F)(F)F)cc2)Oc2ccc(NS(=O)(=O)c3ccc(Cl)cc3)cc2CC1=O	Statin myotox sup 112.1
CO[C@H]1CN(C)C(=O)c2cc(NC(C)=O)ccc2OC[C@H](C)N(Cc2ccccn2)C[C@H]1C	none
CN(C)C(=O)[C@H]1[C@H](CO)[C@H]2Cn3c(ccc(-c4cccc(F)c4)c3=O)[C@@H]1N2Cc1ccccc1	none (no result: F508del corr)
Cn1c(CO)cnc1S(=O)(=O)Cc1ccc(Cl)cc1	none
COc1ccc(C#Cc2cnc3c(c2)C(=O)N([C@H](C)CO)C[C@H](C)[C@H](CN(C)Cc2cccc(C(F)(F)F)c2)O3)cc1OC	Statin myotox sup 152
O=C(COc1ccc(F)cc1)N/N=C/c1cccc2cccnc12	ARNT TACC3 PPI 95.5 (no result: Statin myotox sup)
O=c1[nH]c(-c2ccncc2)nc2ccccc12	none (no result: F508del corr)
Cc1cccc(NC2=C(NCCO)C(=O)c3ccccc3C2=O)c1	ARNT TACC3 PPI 38.8 (no result: Statin myotox sup, F508del corr)
COc1cccc(NC2=C(NCCO)C(=O)c3ccccc3C2=O)c1	ARNT TACC3 PPI 47.4
CCCC(=O)NC(c1ccc(C(C)C)cc1)c1ccc2cccnc2c1O (configuration not stated)	F508del corr 12
O=C(NC1CC1)C1CCN(C2CCN(Cc3ccccc3C(F)(F)F)CC2)CC1	Statin myotox sup 83
O=C(C[C@H]1C[C@H]2c3cc(NC(=O)c4cccnc4)ccc3O[C@H]2[C@H](CO)O1)NCc1ccccc1F	none
CCN(CC)c1ccc2c(cc1=O)[C@@H](NC)CCc1cc(OC)c(OC)c(OC)c1-2	F508del corr 9.5
C/C(NCc1cccnc1)=C(\C#N)C(=O)NCc1ccccc1	Statin myotox sup 104.2 (no result: F508del corr)
COc1cccc(S(=O)(=O)N2C[C@@H]3N[C@H](C2)C3c2ccc(-c3ccccc3F)cc2)c1 (some centres not stated)	F508del corr 10! (no result: ARNT TACC3 PPI, Statin myotox sup, PglD inh)
COc1cc(OC)cc(C(=O)NCc2cccnc2)c1	Statin myotox sup 129.3 (no result: F508del corr)
O=C(O)CSc1cc(NS(=O)(=O)c2ccc(Cl)cc2)c2ccccc2c1O	ARNT TACC3 PPI 48
CN(C)c1ccc(/C=C/C=C2/SC(=S)N(c3ccccc3)C2=O)cc1	Statin myotox sup 69.8 (no result: F508del corr)
C=CCNC(=S)N1N=C(c2ccco2)CC1c1ccco1 (configuration not stated)	ARNT TACC3 PPI active
C[C@@H]1CN([C@@H](C)CO)C(=O)c2cc(NS(C)(=O)=O)ccc2O[C@@H](C)CCCCO[C@H]1CN(C)C(=O)NC1CCCCC1	none (no result: ARNT TACC3 PPI, Statin myotox sup, PglD inh)
O=C(CN1CCOCC1)N1c2ccccc2Sc2ccc(Cl)cc21	none (no result: ARNT TACC3 PPI)
O=C(CCCN1CCC(O)(c2ccc(Br)cc2)CC1)c1ccc(F)cc1	none
O=S1(=O)c2ccc(Br)cc2N2CCC[C@@H]2CN1Cc1ccc(Cl)cc1	none
CC(C)NC(=O)Nc1ccc2c(c1)C(=O)N([C@@H](C)CO)C[C@@H](C)[C@@H](CN(C)S(=O)(=O)c1cccs1)OCCCC[C@H](C)O2	none (no result: Statin myotox sup)
